Test results taken from the supplement of paper PMC5919970.
Counter-ions that a name gives are not always drawn. In all, about 2,000 compounds were measured (“fractional viability relative to vehicle”: median about 0.91, lowest 2% from about 0.045 on). Shown is part of a subset that was picked to be rich in the lowest values.

Tested on: TYKNU
Assay: fractional viability relative to vehicle; TYKNU is a high-grade serous ovarian cancer line; higher = less growth inhibition
Details: 72 h
Procedure, shortened: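 Drug treatment lasted 72 h, with cells grown at 37 °C in 5% CO2 in RPMI 1640 supplemented with 10% FBS. Beforehand, TYKNU control cells or their lentiCRISPRv2 knockout derivatives had been seeded at 500 cells per well into drug-stamped 384-well plates carrying a ~2100-compound library at 2 or 10 μM, in duplicate. Viability came from Cell Titer Glo luminescence, with averaged duplicate treatment wells normalised to duplicate control wells in the same plate position.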

[1] = 2uM, genotype: DNM1L knockout (sgDNM1L #1)
[2] = 2uM, genotype: sgCTRLA1 (non-targeting control)
[3] = 10uM, genotype: DNM1L knockout (sgDNM1L #1)
[4] = 10uM, genotype: sgCTRLA1 (non-targeting control)

Row | SMILES | fractional viability [1] | fractional viability [2] | fractional viability [3] | fractional viability [4]
1 | O=C(Nc1cccc(Cl)c1)c1ccccn1 | 1.06 | 1.05 | 0.971 | 1.12
2 | CN(C)C(=S)NN=C(c1ccccn1)c1ccccn1 | 0.177 | 0.132 | 0.255 | 0.107
3 | Clc1ccc(NN=C(c2ccccc2)c2ccccn2)nc1 | 0.116 | 0.0468 | 0.0355 | 0.0108
4 | CCC[S+]([O-])c1ccc2[nH]c(NC(=O)OC)nc2c1 (configuration not stated) [Albendazole Oxide] | 1.04 | 0.909 | 0.505 | 0.562
5 | CC1(C)CC(=O)c2c(C(F)(F)F)nn(-c3ccc(C(N)=O)c(N[C@H]4CC[C@H](OC(=O)CN)CC4)c3)c2C1 | 0.976 | 1.16 | 0.981 | 1.09
6 | CC[C@H](NC(=O)[C@H](C)NC)C(=O)N1C[C@@H](O)C[C@H]1Cc1c(-c2[nH]c3cc(F)ccc3c2C[C@@H]2C[C@H](O)CN2C(=O)[C@H](CC)NC(=O)[C@H](C)NC)[nH]c2cc(F)ccc12 [Birinapant] | 0.772 | 1.15 | 0.653 | 0.949
7 | CS(=O)(=O)N1CCN(Cc2cc3nc(-c4cccc5[nH]ncc45)nc(N4CCOCC4)c3s2)CC1 | 0.627 | 0.588 | 0.272 | 0.249
8 | Cc1c(CN2CCN(C(=O)[C@H](C)O)CC2)sc2c(N3CCOCC3)nc(-c3cnc(N)nc3)nc12 | 0.214 | 0.238 | 0.175 | 0.15
9 | COc1ccc(-c2nc(N3CCOCC3)c3sc(CN(C)c4ncc(C(=O)NO)cn4)cc3n2)cn1 | 0.0583 | 0.0505 | 0.0565 | 0.0395
10 | O=C(Nc1c(Cl)cncc1Cl)c1ccc(OC(F)F)c(OCC2CC2)c1 [Roflumilast] | 0.966 | 0.959 | 0.921 | 1
11 | Cc1cc(C)c(S(=O)(=O)n2cc(C)cc2C)c(C)c1 | 0.788 | 0.862 | 0.757 | 0.765
12 | CC(C)NC[C@H](O)COc1ccc(CCOCC2CC2)cc1 [Levobetaxolol HCl] | 1.13 | 1.21 | 0.846 | 1.27
13 | C=CC(=O)Nc1cccc(Nc2nc(Nc3ccc(NC4CN(CCF)C4)cc3OC)ncc2C(F)(F)F)c1 | 0.67 | 0.752 | 0.164 | 0.154
14 | C=CC(=O)Nc1cc(Nc2nccc(-c3cn(C)c4ccccc34)n2)c(OC)cc1N(C)CCN(C)C | 0.614 | 0.895 | 0.0431 | 0.0512
15 | C=CC(=O)Nc1cc(Nc2nccc(-c3c[nH]c4ccccc34)n2)c(OC)cc1N(C)CCN(C)C | 0.324 | 0.409 | 0.0466 | 0.0525
16 | COc1nc(OCc2cccc(-c3ccccc3)c2C)ccc1CNCCNC(C)=O [PD-1/PD-L1 inhibitor 2] | 0.852 | 0.872 | 0.501 | 0.0875
17 | O=C(/C=C\n1cnc(-c2cc(C(F)(F)F)cc(C(F)(F)F)c2)n1)NNc1ccccn1 [Verdinexor (KPT-335)] | 0.137 | 0.13 | 0.162 | 0.121
18 | C[C@@H]1O[C@@H](O[C@H]2[C@H](Oc3cc(O)c4c(c3)O[C@H](c3ccc(O)cc3)CC4=O)O[C@H](CO)[C@@H](O)[C@@H]2O)[C@H](O)[C@H](O)[C@H]1O [Naringin] | 0.915 | 1.12 | 0.827 | 1
19 | CN1CCC(Nc2nc(Nc3ccc(Oc4ccccc4)cc3)c3c(=O)[nH]cc(Br)c3n2)CC1 | 0.131 | 0.279 | 0.0286 | 0.0109
20 | c1nc2c(NC3CCCCC3)nc(Nc3ccc(N4CCOCC4)cc3)nc2[nH]1 [Reversine] | 0.545 | 0.579 | 0.229 | 0.216

Row | SMILES | fractional viability [1] | fractional viability [2] | fractional viability [3] | fractional viability [4]
21 | C=C1CC[C@H](O)C/C1=C/C=C1\CCC[C@]2(C)[C@@H]([C@H](C)/C=C/[C@H](C)C(C)C)CC[C@@H]12 [Vitamin D2] | 1.19 | 1.02 | 0.175 | 0.739
22 | O=C1NC(=O)/C(=C/c2cccc(C(F)(F)F)c2)S1 | 0.748 | 0.945 | 0.687 | 0.786
23 | COc1ccc2c(c1)CCC1C2CCC2(C)C(NCCCCCCN3C(=O)C=CC3=O)CCC12 (configuration not stated) | 0.849 | 0.972 | 0.942 | 0.781
24 | C[C@H]1O[C@@H](n2cc(F)c(=O)[nH]c2=O)[C@H](O)[C@@H]1O [Doxifluridine] | 1.11 | 1.13 | 0.893 | 1.06
25 | CN(CCOc1ccc(NS(C)(=O)=O)cc1)CCc1ccc(NS(C)(=O)=O)cc1 [Dofetilide] | 0.999 | 0.981 | 0.838 | 0.933
26 | CCCCc1oc2ccccc2c1C(=O)c1cc(I)c(OCCN(CC)CC)c(I)c1 [Amiodarone HCl] | 0.996 | 1.07 | 0.736 | 0.965
27 | CCCCc1oc2ccc(NS(C)(=O)=O)cc2c1C(=O)c1ccc(OCCCN(CCCC)CCCC)cc1 [Dronedarone HCl] | 0.712 | 0.919 | 0.0442 | 0.0545
28 | CN(C)c1nc(N(C)C)nc(N(C)C)n1 [Altretamine] | 1.05 | 1.07 | 0.977 | 1.03
29 | CNC(=O)c1ccccc1Oc1nc(Nc2cc(OC)c(OC)c(OC)c2)ncc1Br | 0.847 | 0.94 | 0.581 | 0.589
30 | CN(CC(=O)N(Cc1ccc(C2CCCCC2)cc1)c1ccc(C(=O)O)cc1)S(=O)(=O)c1c(F)c(F)c(F)c(F)c1F | 0.435 | 0.661 | 0.042 | 0.0176
31 | FC(F)(F)c1ccc(/C=C/c2nc(COc3ccc(CCCCn4ccnn4)cc3)co2)cc1 [Mubritinib (TAK 165)] | 0.716 | 0.534 | 0.545 | 0.517
32 | O=C1CCC[C@@H]2[C@H]3CCC[N+]4([O-])CCC[C@@H](CN12)[C@@H]34 (some centres not stated) [Oxymatrine] | 0.927 | 1.15 | 0.812 | 1.1
33 | CC1=CC(=O)NS(=O)(=O)O1 [Acesulfame Potassium] | 1.16 | 1.13 | 0.791 | 1.17
34 | Cc1ccc(S(=O)(=O)/C=C/C#N)cc1 | 0.0925 | 0.0355 | 0.0225 | 0.01
35 | CC(C)(C)c1ccc(S(=O)(=O)/C=C/C#N)cc1 | 0.119 | 0.091 | 0.0418 | 0.0217
36 | C/C=C1/[C@H](O[C@@H]2O[C@H](CO)[C@@H](O)[C@H](O)[C@H]2O)OC=C(C(=O)OC)[C@H]1CC(=O)OCCc1ccc(O)c(O)c1 [Oleuropein] | 0.773 | 0.978 | 0.843 | 0.774
37 | CC[C@H](C)C[C@H](C)CCCCCCCCC(=O)N[C@H]1C[C@@H](O)[C@@H](NCCN)NC(=O)[C@@H]2[C@@H](O)CCN2C(=O)[C@H]([C@H](O)CCN)NC(=O)[C@H]([C@H](O)[C@@H](O)c2ccc(O)cc2)NC(=O)[C@@H]2C[C@@H](O)CN2C(=O)[C@H]([C@@H](C)O)NC1=O [Caspofungin Acetate] | 0.98 | 1.17 | 0.637 | 1.01
38 | Cc1ncc(Cl)cc1NCc1ccc(C(=O)N[C@@H](CC2CCCC2)C(=O)NC2CC2)s1 | 0.845 | 0.992 | 0.838 | 0.778
39 | CCOc1ccc(Cc2cc([C@@H]3O[C@H](SC)[C@@H](O)[C@H](O)[C@H]3O)ccc2Cl)cc1 [Sotagliflozin (LX4211)] | 0.825 | 1.02 | 0.592 | 0.694
40 | COC(=O)C[C@H](NC(=O)[C@H](C)NC(=O)[C@@H](NC(=O)OCc1ccccc1)C(C)C)C(=O)CF | 0.89 | 1.14 | 0.837 | 1.1

Row | SMILES | fractional viability [1] | fractional viability [2] | fractional viability [3] | fractional viability [4]
41 | CNC(=O)c1ccccc1Nc1nc(Nc2ccc(N3CCOCC3)cc2OC)ncc1Cl | 0.85 | 0.837 | 0.292 | 0.206
42 | COc1cc(N2CCC(N)CC2)ccc1Nc1ncc(Cl)c(-c2c[nH]c3ccccc23)n1 | 0.359 | 0.386 | 0.0459 | 0.0363
43 | CCOc1cc(N2CCC(O)CC2)ccc1Nc1ncc2c(n1)N(C)c1ccccc1C(=O)N2C | 0.651 | 0.842 | 0.539 | 0.531
44 | CN(N=O)C(=O)NC1C(O)OC(CO)C(O)C1O (configuration not stated) [Streptozotocin (STZ)] | 1.1 | 1.2 | 0.905 | 1.2
45 | C/C(=N\NC(=O)c1cccc(S(=O)(=O)N2CCOCC2)c1)c1cc(Cl)ccc1O | 0.348 | 0.356 | 0.242 | 0.136
46 | c1cc(-c2cnn3cc(-c4ccc(N5CCNCC5)cc4)cnc23)c2cccnc2c1 | 0.0431 | 0.069 | 0.0409 | 0.021
47 | COc1cc(-c2cc(-c3ccc(N4CCNCC4)cc3)cnc2C)cc(OC)c1OC | 0.714 | 1.02 | 0.834 | 0.772
48 | COc1ccc(-c2cnc3c(-c4cccc5ncccc45)cnn3c2)cc1 | 1.18 | 1.28 | 1.1 | 1.2
49 | CNC(=O)c1cccc(-c2ccc3c(N4CCOC[C@@H]4C)nc(N4CCOC[C@@H]4C)nc3n2)c1 | 0.277 | 0.218 | 0.201 | 0.237
50 | CCCCCCCCCCCCc1ccc(S(=O)(=O)Nc2nncs2)cc1 | 0.997 | 1.07 | 0.843 | 0.966
51 | CCCCCCCCc1ccc(CCC(N)(CO)CO)cc1 [Fingolimod (FTY720) HCl] | 0.722 | 1.02 | 0.0372 | 0.0418
52 | CCCCCCCc1ccc(CCc2cccc(O)c2C(=O)O)cc1 | 0.825 | 1.04 | 0.896 | 0.765
53 | CCCCc1nc2cc(/C=C/C(=O)NO)ccc2n1CCN(CC)CC [Pracinostat (SB939)] | 0.146 | 0.22 | 0.0823 | 0.0879
54 | O=C1NC(=O)/C(=C/c2ccc3nccc(-c4ccncc4)c3c2)S1 | 0.556 | 0.7 | 0.21 | 0.219
55 | CCCCCCCCCCCCCCCC[N+](C)(C)C [Cetrimonium Bromide (CTAB)] | 0.311 | 0.295 | 0.0593 | 0.0171
56 | CCCCCCCCCCCC[N+](C)(C)CCOc1ccccc1 [Domiphen Bromide] | 0.558 | 0.882 | 0.0673 | 0.0826
57 | CCCCCCCCCCCCCCCCO [1-Hexadecanol] | 0.833 | 1.09 | 0.879 | 1.1
58 | COc1ccc(-n2c(SCCCN3C(=O)c4cccc5cccc(c45)C3=O)nnc2-c2ccncc2)cc1 | 0.722 | 0.945 | 0.895 | 0.738
